Reference: the supplement of paper PMC3334620
In all, about 33,000 sequences were measured (“E-score (-0.5 to 0.5)”: median about -0.054, highest 2% from about 0.35 on). The full list was thinned out, with the highest values kept by preference.

molecular target: T1, Stb5 (UniProt P38699); assay: PBM E-score (8-mer binding enrichment) (E-score (-0.5 to 0.5)); higher = stronger / more preferred TF binding; details: protein concentration: 200 nM; construct: GST-full length
T1 sequence: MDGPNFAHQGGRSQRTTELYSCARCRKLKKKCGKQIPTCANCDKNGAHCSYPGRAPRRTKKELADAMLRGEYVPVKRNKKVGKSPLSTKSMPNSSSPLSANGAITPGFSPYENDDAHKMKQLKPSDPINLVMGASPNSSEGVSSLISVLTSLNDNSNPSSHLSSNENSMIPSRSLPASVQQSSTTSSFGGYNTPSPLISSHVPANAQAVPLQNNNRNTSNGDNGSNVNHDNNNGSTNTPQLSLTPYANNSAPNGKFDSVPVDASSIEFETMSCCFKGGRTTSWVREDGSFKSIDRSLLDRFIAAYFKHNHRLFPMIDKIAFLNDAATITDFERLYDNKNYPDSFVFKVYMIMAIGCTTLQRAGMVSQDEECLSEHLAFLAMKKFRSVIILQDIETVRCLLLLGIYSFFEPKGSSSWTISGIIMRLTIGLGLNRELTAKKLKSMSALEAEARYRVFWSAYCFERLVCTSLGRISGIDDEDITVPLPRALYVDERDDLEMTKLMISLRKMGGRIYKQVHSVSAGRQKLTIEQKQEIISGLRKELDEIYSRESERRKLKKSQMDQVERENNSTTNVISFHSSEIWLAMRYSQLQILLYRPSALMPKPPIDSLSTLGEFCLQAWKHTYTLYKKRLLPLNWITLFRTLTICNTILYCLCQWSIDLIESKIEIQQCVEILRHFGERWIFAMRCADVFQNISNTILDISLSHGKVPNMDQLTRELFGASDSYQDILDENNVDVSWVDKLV
Description: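 Universal 'all 10-mer' protein binding microarrays (Agilent AMADID 015681) probed with GST-tagged S. cerevisiae TFs (full-length or DBD) made by in vitro transcription/translation (PURExpress), about 100-200 nM. Bound TF was detected with fluorescent anti-GST. Each ungapped 8-mer (which stands for itself and its reverse complement) is scored by the PBM enrichment score (E-score), a modified Wilcoxon-Mann-Whitney statistic from -0.5 to +0.5, computed with the Universal PBM Analysis Suite. Scale: above 0.35 generally sequence-specific binding.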

Going from TAAATGCA to CATGCGGA, the “PBM E-score” value rises from -0.18 to 0.167.

Going from ACACCTCC to CATAGCGC, the “PBM E-score” value rises from 0.0978 to 0.161.

First: ATTGAGCC
Second: CCGGAGCC
The “PBM E-score” value of the first is lower: 0.0599 for the first, 0.182 for the second.

First: ACCTCACA
Second: TCAAGTAA
The “PBM E-score” value of the first is lower: -0.181 for the first, -0.0626 for the second.

Compared with TGGTGACA, CGGTGAAC is higher in “PBM E-score” value: 0.0421 for the first, 0.177 for the second.

Going from GGGTGACA to CGGTGAAG, the “PBM E-score” value rises from 0.0889 to 0.12.

First: CGGTGACA
Second: CGGTGAAA
The “PBM E-score” value of the first is higher: 0.42 for the first, 0.41 for the second.

Going from CACTGCCC to ACCCTGAC, the “PBM E-score” value falls from -0.0546 to -0.0664.

First: CACCGCCC
Second: CACCGCAG
The “PBM E-score” value of the first is higher: 0.41 for the first, 0.344 for the second.

Going from GACCGCCA to AACCGCCC, the “PBM E-score” value falls from 0.317 to 0.107.

Compared with TACCGCCA, AATCGCCC is lower in “PBM E-score” value: 0.323 for the first, -0.00317 for the second.

Compared with GACCGCCC, CACCGCCG is higher in “PBM E-score” value: 0.322 for the first, 0.405 for the second.

Going from CACCGCCA to AATCGCCG, the “PBM E-score” value falls from 0.408 to 0.407.

Going from CAGCGCCG to CATCGCCG, the “PBM E-score” value falls from 0.299 to 0.264.

First: AAGTTGGT
Second: TCAGCAGA
The “PBM E-score” value of the first is higher: -0.133 for the first, -0.329 for the second.

Going from CTTGACTA to CGGGAGGC, the “PBM E-score” value rises from -0.193 to -0.136.

Going from CGGTTCAG to ATGGCAAA, the “PBM E-score” value rises from -0.0792 to -0.0403.

Going from CCTAGGTC to ATGCTAAC, the “PBM E-score” value rises from -0.15 to -0.0894.

Compared with GGCAGTAC, AAGTGAAC is lower in “PBM E-score” value: 0.0214 for the first, -0.129 for the second.

Going from AACCGCCT to AACCGCCA, the “PBM E-score” value rises from 0.0427 to 0.167.

Going from AACCGCCG to AAGCGCCA, the “PBM E-score” value falls from 0.362 to -0.0397.

Compared with AAGCGCCT, AAGCGCCG is higher in “PBM E-score” value: 0.0194 for the first, 0.396 for the second.

Going from TACATATA to GGATTGAC, the “PBM E-score” value falls from 0.0481 to -0.0821.

Compared with AGACTCCA, AGTCTGTG is lower in “PBM E-score” value: -0.139 for the first, -0.27 for the second.

Going from GATGGGTA to CGGTATTA, the “PBM E-score” value rises from -0.205 to 0.472.

Going from AGGTAGTA to GGGTGGTA, the “PBM E-score” value falls from 0.0131 to -0.0756.

Compared with CGGTATTC, CGGTAGTC is lower in “PBM E-score” value: 0.275 for the first, 0.18 for the second.

Going from CGGTATCC to CGGTAGTA, the “PBM E-score” value rises from 0.211 to 0.385.

Compared with AGGTGGTA, GGGTATCA is lower in “PBM E-score” value: 0.165 for the first, -0.079 for the second.

Compared with AGGTATTA, CGGTGGTA is higher in “PBM E-score” value: 0.212 for the first, 0.441 for the second.

First: CGGTATCA
Second: GGAAAGCA
The “PBM E-score” value of the first is higher: 0.364 for the first, 0.024 for the second.

Going from AGAGTGCT to AGATCGGA, the “PBM E-score” value rises from -0.0924 to 0.335.

Going from TAGTCGAA to AATAGCAG, the “PBM E-score” value rises from -0.0837 to -0.0777.

Going from AGCTATTA to GGCTATTA, the “PBM E-score” value rises from -0.041 to -0.0171.

Going from CGCTATTA to ACTGGCGC, the “PBM E-score” value falls from 0.357 to -0.0545.

Compared with AGGGGGGA, GTATGGTA is higher in “PBM E-score” value: -0.38 for the first, -0.168 for the second.

Going from ATCCCCGA to ATCCCCGC, the “PBM E-score” value rises from 0.374 to 0.453.

Going from ATCCCCCC to GTCCCCGA, the “PBM E-score” value rises from -0.0842 to 0.185.

Going from CTCCCCGC to CTCCCCGA, the “PBM E-score” value falls from 0.248 to 0.225.

First: ATCCCCGG
Second: ATCCCGGG
The “PBM E-score” value of the first is higher: 0.379 for the first, 0.299 for the second.

First: ATCCCCCG
Second: ATTCGCAC
The “PBM E-score” value of the first is higher: 0.292 for the first, 0.00083 for the second.

First: GAAACGTA
Second: AAATGCTA
The “PBM E-score” value of the first is higher: -0.0447 for the first, -0.223 for the second.

Compared with CCTTGGCA, CGTTAACC is higher in “PBM E-score” value: -0.227 for the first, 0.0895 for the second.

Compared with GTACCAAC, ACCAGATC is lower in “PBM E-score” value: -0.00359 for the first, -0.153 for the second.

First: CTCTATGA
Second: CCTGCTAG
The “PBM E-score” value of the first is lower: -0.245 for the first, -0.0487 for the second.

First: AGTCTCAT
Second: CGCCACAC
The “PBM E-score” value of the first is lower: -0.154 for the first, 0.0326 for the second.

Going from ACGCCGTC to GCGCCGCC, the “PBM E-score” value falls from 0.405 to 0.331.

CCGCCGCC and ACGCCGCG are the same in “PBM E-score” value: 0.361 for the first, 0.361 for the second.

Compared with ACGCCGCT, CAGCCGCC is lower in “PBM E-score” value: 0.383 for the first, 0.0327 for the second.

Compared with AAGCCGCG, ACGCCTCT is lower in “PBM E-score” value: 0.287 for the first, -0.306 for the second.

First: ACGCCGTG
Second: ACGCCGTA
The “PBM E-score” value of the first is higher: 0.297 for the first, 0.204 for the second.

First: AAGCCGCT
Second: AAGCCGTC
The “PBM E-score” value of the first is lower: 0.134 for the first, 0.243 for the second.

Going from AACTTCTT to ATAGAGTA, the “PBM E-score” value rises from -0.0358 to -0.0125.

Going from CGTCTAAC to GGATAGGA, the “PBM E-score” value falls from 0.0919 to -0.00719.

Compared with CAGCGCAA, CGACAGTA is higher in “PBM E-score” value: -0.0211 for the first, 0.0893 for the second.

Compared with AGTGACGA, AGCTCCCC is lower in “PBM E-score” value: -0.191 for the first, -0.226 for the second.

Going from TACTAGCA to AGTGAAGA, the “PBM E-score” value rises from -0.277 to -0.155.

First: ACTGAAGG
Second: CATAGAGG
The “PBM E-score” value of the first is higher: -0.139 for the first, -0.173 for the second.

Compared with AGGCCGCC, ATGCCGCG is lower in “PBM E-score” value: 0.324 for the first, 0.319 for the second.

Compared with CCGCCGCG, ACGCCGCA is lower in “PBM E-score” value: 0.363 for the first, 0.354 for the second.

Going from ATGCCGCC to GCGCCGCA, the “PBM E-score” value falls from 0.423 to 0.268.

Compared with CCGCCGCA, ATGCCGCA is lower in “PBM E-score” value: 0.301 for the first, 0.25 for the second.

Going from CAGCCGCG to ACGCCGCC, the “PBM E-score” value rises from 0.0138 to 0.41.

Compared with CCGCGCCG, AAGCCGCC is lower in “PBM E-score” value: 0.288 for the first, 0.245 for the second.

Compared with AAGGGGAA, AATGGATA is higher in “PBM E-score” value: -0.188 for the first, 0.135 for the second.

First: TGGACCAA
Second: GTTACTTA
The “PBM E-score” value of the first is lower: -0.112 for the first, 0.0421 for the second.

First: CCGAGGAG
Second: AGATCAAC
The “PBM E-score” value of the first is higher: 0.0924 for the first, -0.251 for the second.

Going from CCGCCGTA to GCGCCGTA, the “PBM E-score” value falls from 0.381 to 0.253.

First: CCGCCGTC
Second: CATAAGCG
The “PBM E-score” value of the first is higher: 0.29 for the first, 0.0871 for the second.

Compared with GTTGAGGA, CTTTCACA is higher in “PBM E-score” value: -0.203 for the first, -0.0931 for the second.

Compared with GCAAGACC, CCGATGCG is higher in “PBM E-score” value: 0.146 for the first, 0.339 for the second.

First: CGGGGATA
Second: GGGGGAAA
The “PBM E-score” value of the first is higher: 0.478 for the first, 0.165 for the second.

Going from CGGAATTA to GGGGGATA, the “PBM E-score” value falls from 0.417 to 0.13.

First: AGGGGATA
Second: CGGAACTA
The “PBM E-score” value of the first is lower: 0.0586 for the first, 0.44 for the second.

First: CGGGGGAA
Second: CGGAATTC
The “PBM E-score” value of the first is higher: 0.257 for the first, 0.0284 for the second.

First: AGGAACTA
Second: CGGAACTC
The “PBM E-score” value of the first is lower: 0.0488 for the first, 0.0793 for the second.

Compared with AGGAATTA, CGGGGAAA is higher in “PBM E-score” value: -0.00087 for the first, 0.385 for the second.

Going from AGAATGGG to CCTTGACA, the “PBM E-score” value rises from -0.212 to -0.071.

Going from GCTTTTAC to ACGTCGTC, the “PBM E-score” value falls from 0.265 to -0.0716.

Going from AAAGTTTG to CGGCCGCA, the “PBM E-score” value rises from -0.169 to 0.235.

Compared with TGTAACAA, GAATCTCA is lower in “PBM E-score” value: -0.111 for the first, -0.131 for the second.

Compared with GGTCGCGA, GGGAAATA is higher in “PBM E-score” value: -0.0386 for the first, 0.134 for the second.

Going from GGGGAATA to CGGGATTA, the “PBM E-score” value rises from 0.174 to 0.471.

Going from CGGAAGTA to CGGAAGTC, the “PBM E-score” value falls from 0.352 to 0.204.

First: CGGGATTC
Second: CGGGAATA
The “PBM E-score” value of the first is lower: 0.219 for the first, 0.456 for the second.

Going from AGGAAGTA to AGGGAATA, the “PBM E-score” value rises from 0.0105 to 0.0674.

Compared with CGGAAATA, CGGAAATC is lower in “PBM E-score” value: 0.399 for the first, 0.0555 for the second.

With AGGGATTA the “PBM E-score” value was 0.0519.
